4-MU autofl: qHTS Assay for Spectroscopic Profiling in 4-MU Spectral Region; compound autofluorescence, 340/450 nm, 4-MU equivalents; stronger effect = higher value; max dye-equivalent concentration, M; actives 11% (n = 59,000); in the data active = max dye-equivalent concentration above about 10 nM; inconclusive = mostly about 1.1 nM to 9.6 nM
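Compounds in 100 mM Tris, pH 8.0, sat 15 min at room temperature before fluorescence was read at 340 nm excitation/450 nm emission; a per-plate six-point 4-MU standard curve converted signals to dye-equivalent concentration at each compound concentration.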
AID923: qHTS Assay for Allosteric/Competitive Inhibitors of Caspase-1: Spectroscopic Profiling in AFC Spectral Region | compound fluorescence, AFC spectral region (405/520 nm) | Potency, µM (titrated, usually from 57.5 µM), for the others: at the highest dose fluorescence increase, actives largely listed as activators | actives 1.1% (n = 75,000); also: potency is read from the fitted curve at half-maximal effect; 0% is about no effect
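Compound autofluorescence profiled at 405 nm ex/520 nm em during kinetic caspase 1 run (50 nM enzyme, 5 uM Ac-WEHD-AFC, HEPES pH 7.5, 10 mM DTT). Titration up to 57 uM; baseline from regression intercept, normalized to AFC standard curve.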
CRE-bla Fsk: Cell signaling CRE-BLA (Fsk stim) | Potency, µM (top dose mostly 38.2 µM), inactives show top-dose activity change, negative = inhibition, most hits filed as activators | CHO CRE-bla reporter (cAMP response element driving beta-lactamase), forskolin EC10, beta-lactamase ratio | actives 2.5% (n = 71,000) | AID 662, 2007; active = well fitted activation curve with a large enough effect in the signal ratio, with a control signal flat, not every such curve was filed as active; inconclusive = small, poorly fitted or top-dose-only effect, or effect the other way, or a change in a side signal; the % refers to the signal ratio; also: potency is read from the fitted curve at half-maximal effect; % of control where 0% means no effect
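Modulation of forskolin signalling: compounds in titration series added with EC10 NKH 477 to CHO cells carrying a CRE-driven beta-lactamase reporter, 3 h, 37C. CCF4 FRET ratio (460/530 nm, ex 405 nm) gives %activity and AC50.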
A350 fluor: qHTS Assay for Spectroscopic Profiling in A350 Spectral Region; max dye-equivalent concentration, M; Compound autofluorescence, 340/450 nm, Alexa 350 dye-equivalents; stronger effect = higher value; AID 590, 2007; actives 11% (n = 59,000); in the data active = max dye-equivalent concentration above about 10 nM; inconclusive = mostly about 1.1 nM to 9.6 nM
HSD17B inh: qHTS Assay for Inhibitors of HSD17B4, hydroxysteroid (17-beta) dehydrogenase 4; 3-hydroxyacyl-CoA dehydrogenase type-2 (Homo sapiens), Q99714; recombinant HSD17B10, NADH fluorescence kinetic; Potency, µM (doses to about 57.1 µM), for the others: top-dose activity change, negative = inhibition, most hits filed as inhibitors; actives 7.6% (n = 75,000); AID 893, 2007;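 also: the protocol describes HADH2 (HSD17B10) and not the HSD17B4 of the title; potency is read from the fitted curve at half-maximal effect; % is scaled to controls: 0 for no effect and ±100 for the full control effect; nearly all actives have a fitted effect of over 70% in size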
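20 nM HADH2, pH 9.0 Tris/Tween; cpd preinc 15 min RT; start w/ 1 mM NAD+ + 90 uM b-hydroxybutyryl-CoA; kinetic fluor ex360/em450 q30s x 4 min; delta last-first.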
HADH2 inh: qHTS Assay for Inhibitors of HADH2 (Hydroxyacyl-Coenzyme A Dehydrogenase, Type II) | 3-hydroxyacyl-CoA dehydrogenase type-2 (Homo sapiens), Q99714 | recombinant HADH2, NADH fluorescence, beta-hydroxybutyryl-CoA | Potency, µM (doses to about 57.1 µM), for the others: top-dose activity change, negative = inhibition, usual class: inhibitors | actives 3.4% (n = 73,000) | AID 886, 2007; also: potency is read from the fitted curve at half-maximal effect; % is scaled to controls: 0 for no effect and ±100 for the full control effect; nearly all actives have a fitted effect of over 60% in size
Target sequence (Q99714 whole entry, looked up, one chain of several): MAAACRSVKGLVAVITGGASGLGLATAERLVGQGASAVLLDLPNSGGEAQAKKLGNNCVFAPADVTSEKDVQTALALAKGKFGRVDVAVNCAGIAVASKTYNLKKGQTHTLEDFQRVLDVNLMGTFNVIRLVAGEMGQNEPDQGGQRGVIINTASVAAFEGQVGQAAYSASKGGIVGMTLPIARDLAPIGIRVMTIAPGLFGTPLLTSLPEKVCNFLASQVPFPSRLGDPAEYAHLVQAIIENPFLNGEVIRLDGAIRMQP
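NADH fluorescence (ex 360/em 450 nm) read every 30 s for 4 min; activity taken as last-minus-first time point difference. Enzyme 20 nM, NAD+ 1 mM, beta-hydroxybutyryl-CoA 90 uM, pH 9.0 Tris buffer.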
The depositor's hits bear a star; i = inactive; ? = inconclusive; / = no result shown; [ ] = another dose, or the depositor's remark. Rows were chosen to be rich in hits. Some 14% of all compounds tested hit in one or more screens of this group. Unless noted, calls follow the shape of the dose curve; as a rule, active = well fitted curve in the direction sought with a large enough effect; inconclusive = small, poorly fitted or top-dose-only effect, or another doubt; inactive = no such curve, though single readings can be large; an effect the other way counts as inactive or inconclusive.

SMILES	4-MU autofl	AID923	CRE-bla Fsk	A350 fluor	HSD17B inh	HADH2 inh
COc1ccc2[nH]c(=O)c(CN(C(=O)c3ccncc3)C(C)(C)C)cc2c1	7.18e-08M*	7.1%	?	9.09e-08M*	?	5.7%
COc1ccc2[nH]c(=O)c(CN(C(=O)c3ccncc3)C(C)C)cc2c1	1.3e-07M*	1.0%	?	1.69e-07M*	20µM*	-0.5%
CCN1CCCC(OC(=O)C(c2ccccc2)c2ccccc2)C1 (stereo not given)	/	0.9%	/	/	1.4%	/
CCOCCCNC(=O)C1CCN(S(=O)(=O)c2c(C)noc2/C=C\c2ccc(OC)cc2)CC1	1.18e-07M*	1.3%	?	1.34e-07M*	?	25.1µM*
CN1CCCC2(CCN(C(=O)c3cnccn3)CC2)C1	i	-0.2%	-3.7%	i	9.3%	11.2%
CC(=O)NS(=O)(=O)c1ccc(NS(=O)(=O)c2ccc(F)cc2)cc1	i	1.8%	-3.5%	i	-4.9%	-2.8%
CNc1cc(-c2ccccc2C(F)(F)F)ncn1	i	2.7%	-6.7%	i	-14.0%	-2.5%
COc1cccc(C(=O)Nc2c(C(N)=O)oc3ccccc23)c1	/	-4.3%	5.01µM*	/	-1.7%	?
CC(=O)OC[C@@H]1O[C@H](C/C=N\O[C@@H](C)CN2CCCCc3nc(C)c(C)cc32)C=C[C@@H]1OC(C)=O	/	2.6%[11.5 µM]	/	/	3.9%[11.4 µM]	15.8%[11.4 µM]
CCOC(=O)c1sc(NC(C)=O)c(C(=O)OCC)c1C	?	0.1%	?	1.21e-08M*	1.5%	21.4%
CC(N)=O	i	-1.9%	-0.7%	i	4.4%	-9.6%
CCOC(=O)c1c(NC(=O)CSc2nc3cccnc3n2C)sc(C(C)=O)c1C	i	0.1%	?	i	-3.8%	2.9%
CCOC(=O)N/N=C1/C[C@@H](O)[C@@H](O)[C@@H]2[C@@H]3C(=O)N(C(C)(C)C)C(=O)[C@H]3CC[C@@H]12	/	0.2%[11.5 µM]	/	/	1.3%[11.4 µM]	1.9%[11.4 µM]
COc1cc(NC(=O)c2ccco2)c(OC)cc1NC(=O)CCC(=O)Nc1cc(C)ccc1C	?	3.8%	7.8%	?	?	36.8%
CCN1CCC[C@@H](OC(=O)C(c2ccccc2)c2ccccc2)C1	2.22e-08M*	-2.1%[25.7 µM]	-0.6%[17.1 µM]	1.75e-08M*	-1.1%[25.6 µM]	3.3%[25.6 µM]
COC(=O)c1ccc(C(NC(=O)OCc2ccccc2)/C(C)=C/[C@@H](C)C(=O)NC2CCCCC2)cc1 (stereo not given in full)	/	-0.6%	-13.1%	/	25.4%	0.8%
COc1ccc(OC[C@@H](CO)OC)cc1	/	-4.7%[11.5 µM]	/	/	7.2%[11.4 µM]	2.1%[11.4 µM]
Cc1cc(NC(=O)CSc2nc(-c3ccco3)cc(C(F)(F)F)n2)no1	i	-0.1%	3.98µM*	i	0.2%	?
CC(C)CN1CC2(CCN(C(=O)c3cnccn3)CC2)C1	i	1.9%	-3.7%	i	-0.4%	18.4%
CC(=O)c1oc2ccccc2c1N	1.28e-08M*	0.7%	-7.1%	1.27e-08M*	0.9%	-9.1%
CCOCCn1c(-c2ccc(OC)cc2)nc2ccccc21	/	7.7%	8.9%	/	25.1µM*	-14.2%
CCOC(=O)CCN1C(=O)[C@H]2[C@H]3[C@H](O)[C@H](O)C/C(=N/OCC(C)C)[C@H]3CC[C@@H]2C1=O	/	-2.2%[11.5 µM]	/	/	3.7%[11.4 µM]	2.1%[11.4 µM]
COc1cc(/C=C\C(=O)N2CCCCC2=O)cc(OC)c1OC	i	/	?	i	/	-1.6%
COC(=O)C1(Cc2ccccc2)C2c3cc(C(=O)N4CCCC4)n(Cc4ccc(OC(F)(F)F)cc4)c3CC2CN1C(=O)c1ccccc1 (stereo not given)	/	0.1%	-1.4%	/	3.9%	6.0%
O=C1N=C(O)CN1/N=C\c1ccc(-c2ccc([N+](=O)[O-])cc2)o1	i	-2.6%	?	i	-0.9%	-12.7%
SMILES	4-MU autofl	AID923	CRE-bla Fsk	A350 fluor	HSD17B inh	HADH2 inh
CC(=O)Nc1nc2c(c3c1c(=O)oc1ccccc13)CCCC2	/	4.1%	12.4%	/	-11.6%	8.6%
Cc1cc(N2CCC(C)CC2)nc2ccc(N3C(=O)CCC3=O)cc12	6.89e-07M*	1.1%	?	7.06e-07M*	495.1%	74.4%
CCN1C(=O)[C@H]2[C@@H]3[C@H](O)[C@H](O)CC(=O)[C@H]3CC[C@H]2C1=O	/	1.8%[11.5 µM]	/	/	2.2%[11.4 µM]	-7.7%[11.4 µM]
COCCNC(=O)C(c1ccc(C)o1)N(C(=O)c1snc(C(N)=O)c1N)c1ccc(C)cc1 (stereo not given)	8.62e-08M*	4.1%	-7.9%	7.3e-08M*	31.6µM*	-9.8%
O=C(CCSc1nnc2ccccn12)Nc1ccc(F)cc1	i	0.0%	0.7%	i	25.1µM*	-3.7%
CCc1c(C)nc(N2CCOCC2)[nH]c1=O	i	-0.3%	5.6%	i	2.0%	?
C[C@@](N)(/C=C\c1ccccc1)C(=O)O	i	-0.8%[11.5 µM]	1.6%[7.6 µM]	i	1.4%[11.4 µM]	-2.8%[11.4 µM]
CCSc1nnc(-c2ccc(S(=O)(=O)N3CCCC3)cc2)n1C	i	-0.7%	12.1%	i	31.6µM*	-24.7%
CCNc1nc(N)nc(Oc2ccc(OCCOc3ccc(Cl)cc3Cl)nn2)n1	i	2.5%	6.31µM*	i	-1.0%	4.3%
Cn1c(=O)c(=O)n(C)c2cc(S(=O)(=O)N3CCN(c4cccc(C(F)(F)F)c4)CC3)ccc21	i	0.3%	2.7%	?	-8.6%	19.1%
c1ccc(Cn2nnc3c(N4CCCC4)ncnc32)cc1	i	0.5%	10µM*	i	-6.0%	11.9%
CCCN(Cc1cc2cc(OC)ccc2[nH]c1=O)C(=O)c1ccncc1	2.19e-07M*	5.7%	21.1%	2.9e-07M*	31.6µM*	-17.1%
O=C(NCCc1ccccc1)c1ccccc1NS(=O)(=O)N1CCCC1	?	0.7%	20.1%	?	31.6µM*	10µM*
CC(C)C1Nc2ccc(S(N)(=O)=O)cc2C2C=CCC21 (stereo not given)	i	13.6%	?	i	-28.4%	-15.7%
c1ccc(Cn2nnc3c(N4CCc5ccccc5C4)ncnc32)cc1	i	0.3%	-10.5%	i	?	3.1%
CSC(N)=NCCCC(N)C(=O)O (stereo not given)	/	0.1%	/	/	5.4%	/
CC1(C)NC(=O)N(CC(O)COC2CCCCC2)C1=O (stereo not given)	i	0.7%	-3.5%	i	2.9%	-4.3%
O=C(CSc1nc(-c2ccco2)cc(C(F)(F)F)n1)NCCc1ccccc1	?	0.4%	-8.0%	?	25.1µM*	8.2%

Compound activity from PubChem BioAssay.
